The results in this text go back to the supplement of paper PMC3656093.

± gives the standard deviation of the averaged measurements. In all, about 1,900 compounds were measured (“CD40L-induced NF-kB luciferase activity, plate-corrected, relative to DMSO (0) and IKK inhibitor VII (-100) controls”: median about 0.032, lowest 2% from about -26 on). The full list was thinned out, with the lowest values kept by preference.

For the test, the system named is BL2-NFkB-Luc. The test can be described thus: CD40L-induced NF-kB luciferase activity, plate-corrected, relative to DMSO (0) and IKK inhibitor VII (-100) controls (% normalized activity); higher = more NF-kB reporter activity (less inhibition). Particulars: 9.4 µM; stimulus: tCD40L 64 ng/ml; 4.5 h. The method, then:
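BL2 B cells with a stable NF-kB response-element luciferase reporter (BL2-NFkB-Luc), 384-well. Cells were pre-incubated with compound at 9.4 uM for 1 h at 37 C, then stimulated with 64 ng/ml trimerized CD40L for 4.5 h; luciferase was read with Steady-Glo. Signal was normalised per plate in Genedata (median DMSO neutral control = 0, median IKK inhibitor VII at 50 uM = -100) with Assay Median plate-pattern correction; duplicate plates.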
As to `O=S(=O)(CCc1nc2ccccc2[nH]1)c1ccc(Cl)cc1`, the “CD40L-induced NF-kB luciferase activity” value is -12.2 ± 1.3.
As for `N/C(=N\OC(=O)c1cccc(Br)c1)c1ccncc1`, the figure is 2.67 ± 0.79; as for `Cc1ccc(C(=O)NCCNC(=O)c2ccccc2)cc1`, -2.5 ± 3.9.
As for `O=c1ccn([C@@H]2O[C@H](CO)[C@@H](O)[C@H]2O)c(=O)[nH]1`, the figure is -6.55 ± 1.5; as for `COC(=O)C1=C(C)N(C)C(=S)NC1c1ccc(Cl)cc1` (stereo not drawn), -1.51 ± 7.8.
As to `CC(=O)OCC(=O)[C@@]1(O)CC[C@H]2[C@@H]3CCC4=CC(=O)CC[C@]4(C)[C@H]3[C@@H](O)C[C@@]21C`, the “CD40L-induced NF-kB luciferase activity” value is -31.1 ± 6.7.
On to `CC(=O)OCC(=O)[C@@]12OC(C)(C)O[C@@H]1C[C@H]1[C@@H]3C[C@H](F)C4=CC(=O)C=C[C@]4(C)[C@@]3(F)[C@@H](O)C[C@@]12C`, for which the “CD40L-induced NF-kB luciferase activity” value was -11.4 ± 5.5.
As for `COc1ccc(C(=O)NCc2cccnc2)cc1`, the figure is -2.51 ± 0.59.
As to `C[C@@H]1C[C@H]2[C@@H]3CCC4=CC(=O)C=C[C@]4(C)[C@@]3(F)[C@@H](O)C[C@]2(C)[C@@]1(O)C(=O)COP(=O)(O)O`, the “CD40L-induced NF-kB luciferase activity” value was -2.27 ± 0.67.
Consider `COCC(C)NC(=O)c1ccc(CN2CCc3ccccc3C2)cc1` (stereo not drawn), for which the “CD40L-induced NF-kB luciferase activity” value came out at 7.18 ± 5.
For the molecule `CC(=O)[C@@]1(O)CC[C@H]2[C@@H]3C[C@H](C)C4=CC(=O)CC[C@]4(C)[C@H]3CC[C@@]21C`, the “CD40L-induced NF-kB luciferase activity” value is -15.7 ± 2.4.
Turning to `CCN(CC)C1=C(Cl)C(=O)C(Cl)C12OCCO2` (stereo not drawn), the “CD40L-induced NF-kB luciferase activity” value worked out at -4.69 ± 4.8.
Take `O=C1OC(c2ccccc2)=C/C1=C/c1cccs1`: the “CD40L-induced NF-kB luciferase activity” value was 30.9 ± 2.3.
As to `CC(=O)[C@H]1CC[C@H]2[C@@H]3CCC4=CC(=O)CC[C@]4(C)[C@H]3[C@H](O)C[C@]12C`, the “CD40L-induced NF-kB luciferase activity” value is -10.6 ± 14.
With `CC(=O)OCC(=O)[C@@]1(OC(C)=O)[C@@H](C)C[C@H]2[C@@H]3C[C@H](F)C4=CC(=O)C=C[C@]4(C)[C@@]3(F)[C@@H](O)C[C@@]21C`, the “CD40L-induced NF-kB luciferase activity” value was -17.3 ± 0.28.
For the molecule `Cc1oc2ccc(OC(=O)c3cccs3)cc2c1C(=O)OC(C)C`, the “CD40L-induced NF-kB luciferase activity” value is 6.48 ± 1.
As for `Cc1cnc(N)c2c(=O)oc3ccccc3c12`, the figure is 41.69 ± 0.28; as for `CCC(=O)c1ccc(OCc2ccc(C(=O)OC)cc2)cc1`, 47.3 ± 2.2.
As for `O=C1c2ccccc2N2C(=O)c3ccccc3C2N1Cc1ccco1` (stereo not drawn), the “CD40L-induced NF-kB luciferase activity” value came out at -3.98 ± 15.
As for `Cc1ccc2c(c1)C(O)(c1c(C)[nH]c3ccccc13)C(=O)N2` (stereo not drawn), the figure is 3.92 ± 8.9.
Next, `Cn1nc(-c2ccccn2)nc2c(=O)n(C)c(=O)nc1-2`: -19.1 ± 0.82; `O=C(CC1(O)C(=O)Nc2ccccc21)c1ccccc1O` (stereo not drawn): 1.73 ± 4.3.
Turning to `CC(=O)OCC(=O)C1=CCC2C3CCC4=CC(=O)C=CC4(C)C3(F)C(OC(C)=O)CC12C` (stereo not drawn), the “CD40L-induced NF-kB luciferase activity” value was -4.87 ± 4.6.
On to `COc1ccc2oc(C)c(C(N)=O)c2c1`, for which the “CD40L-induced NF-kB luciferase activity” value is 5.21 ± 2.3.
As to `Cc1ccc(C(CC(=O)NCc2ccco2)c2ccc(OC(C)C)cc2)cc1` (stereo not drawn), the “CD40L-induced NF-kB luciferase activity” value is -5.4 ± 2.5.
As for `COc1cc2c(cc1OC)C1(CCCCC1)CN(C)C2`, the figure is -4.22 ± 0.72; as for `CC(=O)O[C@H]1C(=O)[C@@]2(C)[C@H]([C@H](OC(=O)c3ccccc3)[C@]3(O)C[C@H](OC(=O)[C@H](O)C(NC(=O)c4ccccc4)c4ccccc4)C(C)=C1C3(C)C)[C@]1(OC(C)=O)CO[C@@H]1C[C@@H]2O` (stereo partly drawn), -33.4 ± 1.3.
On to `CCCC(=O)O[C@]1(C(=O)CCl)[C@@H](C)C[C@H]2[C@@H]3CCC4=CC(=O)C=C[C@]4(C)[C@@]3(F)C(=O)C[C@@]21C`, for which the “CD40L-induced NF-kB luciferase activity” value was -27.9 ± 3.7.
Next, `Cc1cc(C=NO)c(C)n1-c1ccc(Br)cc1`: -0.84 ± 0.39; `COc1ccc2c(c1)[nH]c1c(=O)n(Cc3ccccn3)cnc12`: -0.0285 ± 6.5; `COc1cccc(NC(=O)C2CC(=O)OC23CCOC(C)(C)C3)c1` (stereo not drawn): 4.32 ± 4.7.
Next, `CC(C)c1ccc(OCc2ccc(C(=O)O)o2)cc1`: -32.6 ± 4.2; `Cn1c(=O)[nH]c2nnc(-c3ccc(Cl)c(Cl)c3)nc2c1=O`: 25.5 ± 4.7; `COc1ccc(C2C3=C(OC(C)=O)c4ccccc4C3=Nc3c2c(=O)n(C)c(=O)n3C)cc1` (stereo not drawn): 6.21 ± 0.2.
As for `COc1cc2c(cc1OC)C(=S)NC(C)(C)C2`, the figure is -9.01 ± 2.9; as for `CCOc1ccccc1C(=O)NCCC(=O)O`, -1.43 ± 3.9; as for `O=C(COc1ccc(F)cc1)OCCN1CCOCC1`, 0.903 ± 1.5.
In the case of `CCOC(=O)C(=O)N1CCN(c2ccccc2OC)CC1`, the “CD40L-induced NF-kB luciferase activity” value was found to be -1.99 ± 1.9.
As for `CC(C)[C@H]1CN(C)CCN1Cc1cn(C)nc1-c1cccc(Cl)c1`, the figure is 2.03 ± 0.42; as for `O=C(NC1CCCCC1)c1cc2nc(-c3ccco3)cc(C(F)(F)F)n2n1`, 1.55 ± 1.8.
In the case of `COc1ccc(C(=O)Nc2cccc3cccnc23)cc1OC`, the “CD40L-induced NF-kB luciferase activity” value was 19.3 ± 10.
As for `COc1cc2nc(-c3ccccc3)nc(N3CCCC3)c2cc1OC`, the figure is 14.1 ± 1.1; as for `C/C=C/Cn1c(SC)nc2c1c(=O)[nH]c(=O)n2C`, -0.907 ± 1.9.
Take `O=C(O)c1cc(-c2ccc3c(c2)OCO3)nc2ccc(Br)cc12`: the “CD40L-induced NF-kB luciferase activity” value was determined as 9.08 ± 4.
As for `COc1ccc(OCc2cccc(C(=O)NN)c2)cc1`, the figure is -59.1 ± 2.2.
Next, `C[C@]12CC[C@H]3[C@@H](CCC4=CC(=O)CC[C@@]43C)[C@@H]1CC[C@@H]2C(=O)CO`: -4.85 ± 1.2.
As for `Cc1ccc(C(=O)COC(=O)c2cnccn2)cc1[N+](=O)[O-]`, the figure is 0.896 ± 2.4.
Take `COc1cc2c(cc1OC)C(c1cc3ccccc3oc1=O)=NC(C)(C)C2`: the “CD40L-induced NF-kB luciferase activity” value was -0.782 ± 0.12.
Turning to `CCOc1cc(C=O)ccc1OCCSc1ccc(C)cc1`, the “CD40L-induced NF-kB luciferase activity” value worked out at 8.64 ± 2.
Regarding `CCC(=O)O[C@]1(C(=O)CCl)[C@@H](C)C[C@H]2[C@@H]3CCC4=CC(=O)C=C[C@]4(C)[C@@]3(F)[C@@H](O)C[C@@]21C`, the “CD40L-induced NF-kB luciferase activity” value was -21.44 ± 0.014.
Next, `COc1ccc2[nH]cc(C3N4CC5(C)CN3CC(C)(C4)C5=O)c2c1` (stereo not drawn): 2.08 ± 1.7; `COc1cc(OC)cc(C(C)=O)c1`: -2.98 ± 1.2.
Next, `CCOc1ccc2[nH]c3c(=O)n(CCc4ccc(OC)cc4)cnc3c2c1`: -2.8 ± 3.9; `Cn1nc(-c2ccc(Cl)cc2)nc2c(=O)n(C)c(=O)nc1-2`: -95.22 ± 0.55; `Cc1ccc(S(=O)(=O)NC(C(=O)Oc2cc3oc(=O)cc(C)c3cc2Cl)C(C)C)cc1` (stereo not drawn): -3.08 ± 0.98.
Next, `COc1ccc(CC(=O)Nc2cccc(C(=O)Nc3ccccc3C(=O)O)c2)cc1OC`: -2.42 ± 3.4; `COc1ccc2c(CCNC(=O)c3ccc([N+](=O)[O-])cc3)c[nH]c2c1`: -3.48 ± 6.8.
As for `Nc1cnn(C2OC(CO)C(O)C2O)c(=O)n1` (stereo not drawn), the “CD40L-induced NF-kB luciferase activity” value amounted to 6.46 ± 4.2.
On to `C[C@@H]1C[C@H]2[C@@H]3C[C@H](F)C4=CC(=O)C=C[C@]4(C)[C@@]3(F)[C@@H](O)C[C@]2(C)[C@@]1(O)C(=O)COC(=O)C(C)(C)C`, for which the “CD40L-induced NF-kB luciferase activity” value is -29.5 ± 1.7.
Consider `C[C@]12CCC(=O)C=C1CC[C@@H]1[C@@H]2[C@@H](O)C[C@@]2(C)[C@H]1CC[C@]2(O)C(=O)COC(=O)CCC(=O)O`, for which the “CD40L-induced NF-kB luciferase activity” value is -23.2 ± 7.1.
Next, `C[C@@H]1C[C@H]2[C@@H]3C[C@H](F)C4=CC(=O)C=C[C@]4(C)[C@@]3(F)[C@@H](O)C[C@]2(C)[C@@]1(O)C(=O)CO`: -27.2 ± 0.89; `CC(=O)OCC(=O)[C@@]1(O)CC[C@H]2[C@@H]3CCC4=CC(=O)C=C[C@]4(C)[C@H]3[C@@H](O)C[C@@]21C`: -43.8 ± 2.2.
Take `C=C(C)c1nc2cc(OC)c(OC)cc2c(=O)o1`: the “CD40L-induced NF-kB luciferase activity” value was -30.6 ± 9.3.
